Results filed as inconclusive are left out. Active and inactive are the calls of the source. Calls follow the shape of the full dose curve.

One experiment in a line: qHTS Assay for Lipid Storage Modulators (AID 1519). As to activity change, negative = inhibition: % is scaled to controls: 0 for no effect and ±100 for the full control effect. The conditions noted are these: Drosophila S3 cells, BODIPY lipid droplet/cell ratio, laser cytometry; at 57.5 µM (top of the series); cells loaded with oleic acid. In short, it runs like this: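 Cells seeded at 5,000 per well were treated with compounds over a concentration series and loaded with oleic acid (400 uM, as added). Lipid droplet fluorescence (488 nm excitation, 500-530 nm channel) was read by laser-scanning cytometry and normalized to 20 uM Triacsin C.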
In general terms: qHTS replaces the single test concentration by a dilution series.
For `C=C(C)c1cc2cc(C(C)=O)c(O)cc2o1`, the activity change, negative = inhibition is 9.94% (inactive).

For `CC(C)NC(=O)N1CCCC2(CCN(C(=O)Oc3ccccc3)CC2)C1`, the activity change, negative = inhibition is 6.21% (inactive).

As to `CN1CCCC2(CCN(C(=O)Oc3ccccc3)CC2)C1`, the activity change, negative = inhibition is -5.13% (inactive).

On to `CC(C)CN1CCC2(CC1)CCN(S(C)(=O)=O)CC2`, for which the activity change, negative = inhibition was -1.49% (inactive).

As for `CN1CCCC2(CCN(C(=O)c3csnn3)CC2)C1`, the activity change, negative = inhibition was -1.92% (inactive).

As to `CC(C)CN1CCCC2(CCN(C(=O)c3ccncc3)CC2)C1`, the activity change, negative = inhibition is 5.13% (inactive).

As for `O=C(c1ccco1)N1CCC[C@@]2(CCN(Cc3ccncc3)C2)C1`, the activity change, negative = inhibition is 3.05% (inactive).

For `O=C(Nc1ccccc1)N1CC2(CCN(C(=O)Oc3ccccc3)CC2)C1`, the activity change, negative = inhibition is 7.64% (inactive).

As to `CC(C)CN1CC[C@@]2(CCCN(C(=O)c3ccncc3)C2)C1`, the activity change, negative = inhibition is 2.73% (inactive).

Regarding `Cc1noc(C)c1C(=O)N1CCC[C@@]2(CCN(CC(C)C)C2)C1`, the activity change, negative = inhibition was 5.3% (inactive).

With `CC(C)CN1CC2(CCN(C(=O)Oc3ccccc3)CC2)C1`, the activity change, negative = inhibition is 2.95% (inactive).

On to `O=C(Oc1ccccc1)N1CCC2(CCCN(Cc3ccccc3)C2)CC1`, for which the activity change, negative = inhibition is 2.57% (inactive).

On to `N#Cc1cccc(NC(=O)N2CC3(CCN(C(=O)Oc4ccccc4)CC3)C2)c1`, for which the activity change, negative = inhibition was 1.56% (inactive).

For the compound `O=C(c1cnccn1)N1CCC2(CC1)CN(Cc1ccncc1)C2`, the activity change, negative = inhibition is 2.96% (inactive).

Consider `CN1CCCC2(CCN(C(=O)c3ccco3)CC2)C1`, for which the activity change, negative = inhibition is -2.44% (inactive).

As to `O=C(Nc1cccc(F)c1)N1CC2(CCNCC2)C1`, the activity change, negative = inhibition is 3.38% (inactive).

Staying with this experiment, now noted: Drosophila S3 cells, BODIPY lipid droplet/cell ratio, laser cytometry; measured here: cell count channel max response; cells loaded with oleic acid.
Consider `CS(=O)(=O)N1CCC2(CCCN(Cc3ccncc3)C2)CC1`, for which the max response came to 15.9%.

As for `c1ccc(CN2CC[C@@]3(CCCNC3)C2)cc1`, the max response worked out at 8.29%.

With `O=C(c1ccncc1)N1CCC[C@@]2(CCN(Cc3nccs3)C2)C1`, the max response was 8.75%.

Regarding `COc1c2c(cc3c1OCO3)CC[N+](C)=C2`, the max response is 8.04%.

For the compound `c1cc(CN2CC3(CCNCC3)C2)ccn1`, the max response was 6.79%.

For `c1csc(CN2CC[C@@]3(CCCNC3)C2)n1`, the max response was -1.59%.

As to `COC(=O)N1CCC2(CCCN(C)C2)CC1`, the max response was 6.44%.

Turning to `c1ccc(CN2CCC3(CCNCC3)CC2)cc1`, the max response was found to be 22.2%.

Turning to `Cc1noc(C)c1C(=O)N1CCC2(CCCN(CC(C)C)C2)CC1`, the max response is -5.22%.

As for `CN1CC[C@@]2(CCCN(C(=O)c3ccncc3)C2)C1`, the max response came out at 5.11%.

Consider `c1cnc(N2CCCC3(CCNCC3)C2)nc1`, for which the max response was 9.32%.

With `c1ccc(N2CC3(CCNCC3)C2)cc1`, the max response is 11.6%.

As to `CN1CC[C@@]2(CCCN(C(=O)Oc3ccccc3)C2)C1`, the max response stood at 16.8%.

Regarding `c1csc(CN2CCC3(CCNCC3)CC2)n1`, the max response is 11.7%.

As to `O=C(Nc1ccccc1)N1CC[C@@]2(CCCN(C(=O)Oc3ccccc3)C2)C1`, the max response is 9%.

Consider `O=C(c1csnn1)N1CCC2(CC1)CN(Cc1ccncc1)C2`, for which the max response was 6.9%.

For the compound `CC(C)NC(=O)N1CC[C@@]2(CCCNC2)C1`, the max response was found to be 13.7%.

Turning to `c1ccc(N2CC3(CCNCC3)C2)nc1`, the max response came to 12.4%.

Regarding `CC(C)NC(=O)N1CCC2(CC1)CCN(C(=O)Oc1ccccc1)CC2`, the max response is -12.1%.

Take `C=C(C)c1cc2cc(C(C)=O)c(O)cc2o1`: the max response turned out to be 9.32%.

As for `CC(C)NC(=O)N1CCCC2(CCN(C(=O)Oc3ccccc3)CC2)C1`, the max response turned out to be 27.7%.

With `CN1CCCC2(CCN(C(=O)Oc3ccccc3)CC2)C1`, the max response stood at 1.15%.

Take `CC(C)CN1CCC2(CC1)CCN(S(C)(=O)=O)CC2`: the max response is -15.1%.

For `CN1CCCC2(CCN(C(=O)c3csnn3)CC2)C1`, the max response is -8.1%.

As to `CC(C)CN1CCCC2(CCN(C(=O)c3ccncc3)CC2)C1`, the max response was determined as 11.3%.

In the case of `O=C(c1ccco1)N1CCC[C@@]2(CCN(Cc3ccncc3)C2)C1`, the max response was found to be 6.21%.

`O=C(Nc1ccccc1)N1CC2(CCN(C(=O)Oc3ccccc3)CC2)C1`: the max response was 9.38%.

In the case of `CC(C)CN1CC[C@@]2(CCCN(C(=O)c3ccncc3)C2)C1`, the max response was -1.41%.

With `Cc1noc(C)c1C(=O)N1CCC[C@@]2(CCN(CC(C)C)C2)C1`, the max response is 6.03%.

As for `CC(C)CN1CC2(CCN(C(=O)Oc3ccccc3)CC2)C1`, the max response is -4.14%.

In the case of `O=C(Oc1ccccc1)N1CCC2(CCCN(Cc3ccccc3)C2)CC1`, the max response came to 0.129%.

For the compound `N#Cc1cccc(NC(=O)N2CC3(CCN(C(=O)Oc4ccccc4)CC3)C2)c1`, the max response was -4.33%.

Regarding `O=C(c1cnccn1)N1CCC2(CC1)CN(Cc1ccncc1)C2`, the max response is -1.92%.

Turning to `CN1CCCC2(CCN(C(=O)c3ccco3)CC2)C1`, the max response is -24.9%.

`O=C(Nc1cccc(F)c1)N1CC2(CCNCC2)C1`: the max response amounted to 6.28%.

The values are drawn from PubChem BioAssay (NCATS).
